Seven sequences from paper PMC7862700, “An all-to-all approach to the identification of sequence-specific readers for epigenetic DNA modifications on cytosine” can be followed below.

What all share (assay): DAPPL (digital affinity profiling via proximity ligation, sequencing); 10 mM Tris-HCl pH 7.5, 50 mM NaCl, 1 mM DTT, 4% glycerol, room temperature, 30 min; GST-TFs on glutathione beads, 16-mer random dsDNA library, 0.1% formaldehyde crosslink after washing; high values mean tight binding
Common to all, as to details: protein: recombinant; tags: N-terminal GST; dsDNA, one strand shown

The target of one experiment is T1, FLI1 (Homo sapiens, UniProt Q01543 1-452).
T1 sequence: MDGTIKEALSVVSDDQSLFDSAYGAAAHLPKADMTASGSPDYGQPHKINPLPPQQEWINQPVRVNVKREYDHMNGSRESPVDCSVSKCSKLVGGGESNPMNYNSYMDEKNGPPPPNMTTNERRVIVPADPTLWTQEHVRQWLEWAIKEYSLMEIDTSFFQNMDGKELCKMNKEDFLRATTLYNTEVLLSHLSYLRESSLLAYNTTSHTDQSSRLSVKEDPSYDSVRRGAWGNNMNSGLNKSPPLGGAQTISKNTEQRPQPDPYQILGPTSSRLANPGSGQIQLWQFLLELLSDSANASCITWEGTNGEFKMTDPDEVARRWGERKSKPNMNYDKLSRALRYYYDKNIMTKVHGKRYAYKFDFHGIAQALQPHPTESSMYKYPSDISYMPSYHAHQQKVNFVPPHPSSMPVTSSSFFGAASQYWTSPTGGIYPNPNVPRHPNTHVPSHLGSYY
The procedure, abridged:
(§1)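 Binding signal is given per hexamer as its read frequency for a factor divided by its frequency in the tag-only sample. GST-fused human transcription factors were expressed in yeast, captured on glutathione beads, barcoded with DNA and pooled with that sample, then incubated with 200 nmole of a 16-mer random double-stranded DNA library in Tris/NaCl/DTT/glycerol buffer for 30 min at room temperature. The pools were then washed, crosslinked, proximity-ligated, amplified by PCR and sequenced on an Illumina NextSeq500.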

A further experiment has as its target T2, ELK1 (Homo sapiens, UniProt P19419 1-428).
T2 sequence: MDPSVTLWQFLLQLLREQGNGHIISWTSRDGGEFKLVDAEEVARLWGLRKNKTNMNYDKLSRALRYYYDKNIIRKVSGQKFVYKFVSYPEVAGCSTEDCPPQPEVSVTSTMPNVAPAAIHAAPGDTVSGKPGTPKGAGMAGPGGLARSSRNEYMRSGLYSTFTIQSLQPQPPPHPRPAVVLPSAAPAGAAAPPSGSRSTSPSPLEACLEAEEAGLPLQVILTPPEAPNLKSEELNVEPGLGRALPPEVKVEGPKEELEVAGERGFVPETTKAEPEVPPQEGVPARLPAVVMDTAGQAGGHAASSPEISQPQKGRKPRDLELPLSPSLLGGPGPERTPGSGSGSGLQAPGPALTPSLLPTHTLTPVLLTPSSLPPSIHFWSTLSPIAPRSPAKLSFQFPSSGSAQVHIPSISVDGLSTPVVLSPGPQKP
The method in brief: as §1

Another experiment concerns the target T3, GABPA (Homo sapiens, UniProt Q06546 1-454).
T3 sequence: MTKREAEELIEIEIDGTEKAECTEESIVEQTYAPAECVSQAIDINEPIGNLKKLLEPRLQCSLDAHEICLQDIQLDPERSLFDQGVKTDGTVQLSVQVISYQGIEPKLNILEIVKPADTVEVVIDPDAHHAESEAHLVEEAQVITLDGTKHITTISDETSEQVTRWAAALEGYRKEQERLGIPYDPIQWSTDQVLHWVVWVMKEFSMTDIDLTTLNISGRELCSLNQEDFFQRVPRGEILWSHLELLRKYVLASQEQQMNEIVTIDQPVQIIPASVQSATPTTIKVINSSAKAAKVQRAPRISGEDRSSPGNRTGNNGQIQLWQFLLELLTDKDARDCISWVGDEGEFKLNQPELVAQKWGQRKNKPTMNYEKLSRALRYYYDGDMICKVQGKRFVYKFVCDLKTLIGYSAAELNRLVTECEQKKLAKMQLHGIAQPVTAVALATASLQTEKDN
The procedure, abridged: as §1

Another experiment addresses T4, ERG (Homo sapiens, UniProt P11308 1-479).
T4 sequence: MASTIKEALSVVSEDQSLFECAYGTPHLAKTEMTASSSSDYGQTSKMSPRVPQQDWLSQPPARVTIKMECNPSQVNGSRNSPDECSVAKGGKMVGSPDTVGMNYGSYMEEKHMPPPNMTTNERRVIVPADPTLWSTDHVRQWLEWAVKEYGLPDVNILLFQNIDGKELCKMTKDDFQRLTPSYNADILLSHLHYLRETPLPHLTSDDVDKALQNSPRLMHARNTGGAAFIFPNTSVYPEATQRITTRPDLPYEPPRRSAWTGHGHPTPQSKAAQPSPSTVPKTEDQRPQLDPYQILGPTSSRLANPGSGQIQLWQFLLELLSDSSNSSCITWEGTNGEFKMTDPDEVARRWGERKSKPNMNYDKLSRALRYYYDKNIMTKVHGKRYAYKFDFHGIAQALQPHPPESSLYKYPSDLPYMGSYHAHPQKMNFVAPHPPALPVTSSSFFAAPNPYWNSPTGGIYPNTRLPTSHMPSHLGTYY
The procedure, abridged:
as §1

For another experiment, the target named is ELF1 (Homo sapiens, UniProt P32519 1-619). The procedure, abridged:
as §1

The next experiment deals with T5, EHF (Homo sapiens, UniProt Q9NZC4 1-300).
T5 sequence: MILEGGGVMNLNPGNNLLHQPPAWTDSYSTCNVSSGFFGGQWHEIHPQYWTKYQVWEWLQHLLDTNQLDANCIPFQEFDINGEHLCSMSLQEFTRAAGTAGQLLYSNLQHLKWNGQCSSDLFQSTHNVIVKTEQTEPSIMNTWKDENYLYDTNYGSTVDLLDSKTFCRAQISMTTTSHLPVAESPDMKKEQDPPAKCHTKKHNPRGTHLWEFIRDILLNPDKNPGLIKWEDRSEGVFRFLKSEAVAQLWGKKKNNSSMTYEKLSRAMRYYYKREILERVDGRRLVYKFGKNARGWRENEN
The procedure, abridged:
as §1

A further experiment has as its target SPI1 (Homo sapiens, UniProt P17947 1-270). The method in brief: as §1
The next experiment concerns the target SPIB (Homo sapiens, UniProt Q01892 1-262). The method in brief: as §1
A further experiment concerns the target T6, ELK3 (Homo sapiens, UniProt P41970 1-407).
T6 sequence: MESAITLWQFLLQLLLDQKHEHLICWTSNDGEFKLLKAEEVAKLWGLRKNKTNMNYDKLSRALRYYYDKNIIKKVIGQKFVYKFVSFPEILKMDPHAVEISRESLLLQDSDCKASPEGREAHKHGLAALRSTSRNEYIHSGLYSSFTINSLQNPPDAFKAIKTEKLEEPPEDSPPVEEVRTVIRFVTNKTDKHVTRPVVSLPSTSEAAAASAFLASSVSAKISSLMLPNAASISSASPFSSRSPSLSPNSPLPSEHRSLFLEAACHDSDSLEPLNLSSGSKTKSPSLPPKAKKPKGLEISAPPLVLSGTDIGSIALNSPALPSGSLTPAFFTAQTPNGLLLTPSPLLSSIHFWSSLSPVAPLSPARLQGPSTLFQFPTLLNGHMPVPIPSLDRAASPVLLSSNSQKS
The procedure, abridged: as §1

ELF1, sequence (P32519 whole entry): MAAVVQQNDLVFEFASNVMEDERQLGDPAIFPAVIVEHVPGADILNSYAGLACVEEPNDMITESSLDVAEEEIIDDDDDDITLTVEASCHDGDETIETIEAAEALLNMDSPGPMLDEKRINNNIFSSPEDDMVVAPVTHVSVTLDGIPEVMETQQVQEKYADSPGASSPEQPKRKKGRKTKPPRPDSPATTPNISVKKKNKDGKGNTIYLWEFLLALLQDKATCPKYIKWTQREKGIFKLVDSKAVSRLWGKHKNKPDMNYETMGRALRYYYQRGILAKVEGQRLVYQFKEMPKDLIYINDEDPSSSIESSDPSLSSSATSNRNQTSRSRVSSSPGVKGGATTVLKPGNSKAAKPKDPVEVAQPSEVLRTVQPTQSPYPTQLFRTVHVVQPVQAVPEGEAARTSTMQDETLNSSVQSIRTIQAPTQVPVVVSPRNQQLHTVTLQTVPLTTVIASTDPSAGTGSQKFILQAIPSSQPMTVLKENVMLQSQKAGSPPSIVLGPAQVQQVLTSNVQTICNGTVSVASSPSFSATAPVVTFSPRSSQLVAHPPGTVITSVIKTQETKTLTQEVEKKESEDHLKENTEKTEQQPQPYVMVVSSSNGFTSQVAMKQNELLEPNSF
SPIB, sequence (Q01892 whole entry): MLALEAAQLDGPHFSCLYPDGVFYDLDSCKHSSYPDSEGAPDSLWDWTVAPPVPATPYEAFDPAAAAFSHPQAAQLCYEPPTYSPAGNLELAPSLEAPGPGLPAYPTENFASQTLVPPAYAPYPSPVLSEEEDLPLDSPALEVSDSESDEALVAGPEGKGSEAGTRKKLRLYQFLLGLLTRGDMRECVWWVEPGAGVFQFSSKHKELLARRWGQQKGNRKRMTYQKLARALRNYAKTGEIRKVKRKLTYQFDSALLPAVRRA

Turning to AAACTT, the binding signal with FLI1 is 1.27 fold enrichment (6-mer frequency, TF over GST control); with ELK1, 1.22 fold enrichment (6-mer frequency, TF over GST control); with GABPA, 1.31 fold enrichment (6-mer frequency, TF over GST control); in the experiment with ERG it was 1.24 fold enrichment (6-mer frequency, TF over GST control); in the experiment with ELF1, 1.24 fold enrichment (6-mer frequency, TF over GST control); with EHF it was 1.31 fold enrichment (6-mer frequency, TF over GST control). Besides, the binding signal with SPI1 was 1.24 fold enrichment (6-mer frequency, TF over GST control); with SPIB, 1.25 fold enrichment (6-mer frequency, TF over GST control); with ELK3, 1.3 fold enrichment (6-mer frequency, TF over GST control).
Consider GGATCC, for which the binding signal is 1.15 fold enrichment (6-mer frequency, TF over GST control) with FLI1; 1.13 fold enrichment (6-mer frequency, TF over GST control) in the experiment with ELK1; 1.18 fold enrichment (6-mer frequency, TF over GST control) with GABPA; 1.25 fold enrichment (6-mer frequency, TF over GST control) with ERG; 1.18 fold enrichment (6-mer frequency, TF over GST control) with ELF1; 1.16 fold enrichment (6-mer frequency, TF over GST control) in the experiment with EHF. For the same sequence, the binding signal with SPI1 is 1.06 fold enrichment (6-mer frequency, TF over GST control); in the experiment with SPIB it was 1.24 fold enrichment (6-mer frequency, TF over GST control); with ELK3 it was 1.07 fold enrichment (6-mer frequency, TF over GST control).
Turning to CACGCG, the binding signal with FLI1 is 1.32 fold enrichment (6-mer frequency, TF over GST control); with ELK1, 1.15 fold enrichment (6-mer frequency, TF over GST control); with GABPA, 1.23 fold enrichment (6-mer frequency, TF over GST control); with ERG, 1.18 fold enrichment (6-mer frequency, TF over GST control); with ELF1, 1.23 fold enrichment (6-mer frequency, TF over GST control); with EHF, 1.2 fold enrichment (6-mer frequency, TF over GST control). Also, the binding signal is 1.08 fold enrichment (6-mer frequency, TF over GST control) in the experiment with SPI1; 1.2 fold enrichment (6-mer frequency, TF over GST control) with SPIB; 1.14 fold enrichment (6-mer frequency, TF over GST control) in the experiment with ELK3.
Regarding TGCCAC, the binding signal with FLI1 is 1.21 fold enrichment (6-mer frequency, TF over GST control); with ELK1, 1.2 fold enrichment (6-mer frequency, TF over GST control); in the experiment with GABPA, 1.14 fold enrichment (6-mer frequency, TF over GST control); with ERG, 1.26 fold enrichment (6-mer frequency, TF over GST control); in the experiment with ELF1, 1.18 fold enrichment (6-mer frequency, TF over GST control); with EHF it was 1.23 fold enrichment (6-mer frequency, TF over GST control). Further, the binding signal in the experiment with SPI1 was 1.21 fold enrichment (6-mer frequency, TF over GST control); in the experiment with SPIB, 1.13 fold enrichment (6-mer frequency, TF over GST control); with ELK3 it was 1.23 fold enrichment (6-mer frequency, TF over GST control).
In the case of ATTGAA, the binding signal is 1.07 fold enrichment (6-mer frequency, TF over GST control) with FLI1; 1.16 fold enrichment (6-mer frequency, TF over GST control) with ELK1; 1.07 fold enrichment (6-mer frequency, TF over GST control) with GABPA; 1.05 fold enrichment (6-mer frequency, TF over GST control) with ERG; 1.06 fold enrichment (6-mer frequency, TF over GST control) with ELF1; 1.03 fold enrichment (6-mer frequency, TF over GST control) with EHF. In addition, the binding signal in the experiment with SPI1 is 1.04 fold enrichment (6-mer frequency, TF over GST control); with SPIB, 1.09 fold enrichment (6-mer frequency, TF over GST control); with ELK3, 1.11 fold enrichment (6-mer frequency, TF over GST control).
GGTTTC: the binding signal is 1.53 fold enrichment (6-mer frequency, TF over GST control) in the experiment with FLI1; 1.39 fold enrichment (6-mer frequency, TF over GST control) with ELK1; 1.54 fold enrichment (6-mer frequency, TF over GST control) with GABPA; 1.6 fold enrichment (6-mer frequency, TF over GST control) with ERG; 1.54 fold enrichment (6-mer frequency, TF over GST control) with ELF1; 1.51 fold enrichment (6-mer frequency, TF over GST control) with EHF. The binding signal was 1.6 fold enrichment (6-mer frequency, TF over GST control) in the experiment with SPI1; 1.52 fold enrichment (6-mer frequency, TF over GST control) in the experiment with SPIB; 1.62 fold enrichment (6-mer frequency, TF over GST control) with ELK3.
TGTCAT: the binding signal with FLI1 is 1.24 fold enrichment (6-mer frequency, TF over GST control); in the experiment with ELK1 it was 1.08 fold enrichment (6-mer frequency, TF over GST control); with GABPA, 1.18 fold enrichment (6-mer frequency, TF over GST control); with ERG, 1.11 fold enrichment (6-mer frequency, TF over GST control); in the experiment with ELF1 it was 1.15 fold enrichment (6-mer frequency, TF over GST control); with EHF it was 1.17 fold enrichment (6-mer frequency, TF over GST control). Further, the binding signal with SPI1 was 1.09 fold enrichment (6-mer frequency, TF over GST control); with SPIB, 1.2 fold enrichment (6-mer frequency, TF over GST control); in the experiment with ELK3, 1.04 fold enrichment (6-mer frequency, TF over GST control).
